We go through 5 compounds from ChEMBL document CHEMBL1961873, “Compounds: GSK PKIS; Assays: Nanosyn kinase panel” (2012).

Test [1] has as its target Serine/threonine-protein kinase pim-2 (Homo sapiens) (UniProt Q9P1W9). The settings on record: at 1 µM.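 Note: each value is a mean of the inhibition measurements against the kinase.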
In test [2] the target is Serine/threonine-protein kinase pim-3 (Homo sapiens) (UniProt Q86V86). As to conditions: at 0.1 µM.
The target is the same in test [3]. The settings on record: at 1 µM.
The target of test [4] is T1, MAP kinase-activated protein kinase 5 (Homo sapiens) (UniProt Q8IW41).
T1 sequence (whole entry): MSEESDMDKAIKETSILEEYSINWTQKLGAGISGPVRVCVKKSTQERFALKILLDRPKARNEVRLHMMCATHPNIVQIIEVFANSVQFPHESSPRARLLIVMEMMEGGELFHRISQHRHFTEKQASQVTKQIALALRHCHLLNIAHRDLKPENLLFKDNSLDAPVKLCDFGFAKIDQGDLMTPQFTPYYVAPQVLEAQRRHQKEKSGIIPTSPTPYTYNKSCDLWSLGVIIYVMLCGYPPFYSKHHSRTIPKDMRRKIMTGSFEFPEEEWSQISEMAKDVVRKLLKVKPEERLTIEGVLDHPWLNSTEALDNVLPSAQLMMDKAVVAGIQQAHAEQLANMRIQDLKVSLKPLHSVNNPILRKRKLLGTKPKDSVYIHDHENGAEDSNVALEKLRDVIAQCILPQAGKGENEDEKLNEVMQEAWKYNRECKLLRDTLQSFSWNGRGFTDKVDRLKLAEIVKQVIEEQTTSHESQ
As to conditions: at 0.1 µM.

Test [5] concerns the target T1, MAP kinase-activated protein kinase 5 (Homo sapiens). As to conditions: at 1 µM.
For test [6], the target named is Serine/threonine-protein kinase SIK1 (Homo sapiens) (UniProt P57059). The settings on record: at 0.1 µM.
Chain of Serine/threonine-protein kinase SIK1 (Homo sapiens) (P57059 whole entry): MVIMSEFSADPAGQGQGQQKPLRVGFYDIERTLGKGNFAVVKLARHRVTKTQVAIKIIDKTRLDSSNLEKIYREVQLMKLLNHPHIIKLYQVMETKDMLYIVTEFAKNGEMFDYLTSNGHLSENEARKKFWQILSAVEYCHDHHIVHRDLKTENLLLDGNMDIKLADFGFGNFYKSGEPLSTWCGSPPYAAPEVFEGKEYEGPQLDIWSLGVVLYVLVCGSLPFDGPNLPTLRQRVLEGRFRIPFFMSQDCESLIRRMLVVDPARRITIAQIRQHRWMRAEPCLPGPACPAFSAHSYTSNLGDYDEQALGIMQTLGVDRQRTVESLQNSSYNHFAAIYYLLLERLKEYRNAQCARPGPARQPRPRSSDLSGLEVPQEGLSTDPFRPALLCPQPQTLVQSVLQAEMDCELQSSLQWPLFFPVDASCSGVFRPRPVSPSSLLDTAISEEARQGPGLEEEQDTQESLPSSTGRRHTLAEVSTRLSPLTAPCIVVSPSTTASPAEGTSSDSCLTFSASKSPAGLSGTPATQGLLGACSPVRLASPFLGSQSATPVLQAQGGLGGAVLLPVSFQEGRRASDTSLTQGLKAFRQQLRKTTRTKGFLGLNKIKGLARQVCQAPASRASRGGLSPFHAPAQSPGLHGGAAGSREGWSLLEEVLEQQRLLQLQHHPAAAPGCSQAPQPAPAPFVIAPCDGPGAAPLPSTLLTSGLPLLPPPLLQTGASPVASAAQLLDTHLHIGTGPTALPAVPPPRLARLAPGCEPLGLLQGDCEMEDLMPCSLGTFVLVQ
Test [7] shares this target. The settings on record: at 1 µM.
For test [8], the target named is Serine/threonine-protein kinase SIK2 (Homo sapiens) (UniProt Q9H0K1). The settings on record: at 0.1 µM.
Chain of Serine/threonine-protein kinase SIK2 (Homo sapiens) (Q9H0K1 whole entry, looked up): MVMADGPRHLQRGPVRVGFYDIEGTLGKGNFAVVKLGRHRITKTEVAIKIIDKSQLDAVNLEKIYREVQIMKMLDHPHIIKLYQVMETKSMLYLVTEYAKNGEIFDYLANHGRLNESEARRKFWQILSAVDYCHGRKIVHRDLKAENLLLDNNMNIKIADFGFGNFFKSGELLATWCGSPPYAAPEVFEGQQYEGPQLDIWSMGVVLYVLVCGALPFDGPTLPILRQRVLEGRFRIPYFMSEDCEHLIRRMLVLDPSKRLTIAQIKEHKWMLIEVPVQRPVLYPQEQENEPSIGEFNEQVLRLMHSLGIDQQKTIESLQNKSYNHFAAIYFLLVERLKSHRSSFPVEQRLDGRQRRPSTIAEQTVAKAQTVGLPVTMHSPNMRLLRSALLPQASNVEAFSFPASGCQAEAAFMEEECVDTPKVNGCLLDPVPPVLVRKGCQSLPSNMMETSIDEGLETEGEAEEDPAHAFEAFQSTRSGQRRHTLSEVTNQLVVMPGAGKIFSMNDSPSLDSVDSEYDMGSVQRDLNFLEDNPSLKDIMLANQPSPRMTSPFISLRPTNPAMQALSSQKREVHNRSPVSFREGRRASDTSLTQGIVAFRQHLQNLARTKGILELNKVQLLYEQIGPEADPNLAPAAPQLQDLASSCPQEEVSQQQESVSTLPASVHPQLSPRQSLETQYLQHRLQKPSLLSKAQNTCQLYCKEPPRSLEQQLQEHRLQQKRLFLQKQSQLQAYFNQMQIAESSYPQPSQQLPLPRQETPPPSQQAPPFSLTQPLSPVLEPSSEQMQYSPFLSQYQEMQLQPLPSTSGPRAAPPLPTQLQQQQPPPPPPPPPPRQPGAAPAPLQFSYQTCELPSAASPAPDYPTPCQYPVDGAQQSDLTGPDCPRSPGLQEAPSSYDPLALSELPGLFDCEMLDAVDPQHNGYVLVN
Test [9] shares this target. The settings on record: at 1 µM.
The target in test [10] is T2, Serine/threonine-protein kinase TBK1 (Homo sapiens) (UniProt Q9UHD2).
T2 sequence (whole entry): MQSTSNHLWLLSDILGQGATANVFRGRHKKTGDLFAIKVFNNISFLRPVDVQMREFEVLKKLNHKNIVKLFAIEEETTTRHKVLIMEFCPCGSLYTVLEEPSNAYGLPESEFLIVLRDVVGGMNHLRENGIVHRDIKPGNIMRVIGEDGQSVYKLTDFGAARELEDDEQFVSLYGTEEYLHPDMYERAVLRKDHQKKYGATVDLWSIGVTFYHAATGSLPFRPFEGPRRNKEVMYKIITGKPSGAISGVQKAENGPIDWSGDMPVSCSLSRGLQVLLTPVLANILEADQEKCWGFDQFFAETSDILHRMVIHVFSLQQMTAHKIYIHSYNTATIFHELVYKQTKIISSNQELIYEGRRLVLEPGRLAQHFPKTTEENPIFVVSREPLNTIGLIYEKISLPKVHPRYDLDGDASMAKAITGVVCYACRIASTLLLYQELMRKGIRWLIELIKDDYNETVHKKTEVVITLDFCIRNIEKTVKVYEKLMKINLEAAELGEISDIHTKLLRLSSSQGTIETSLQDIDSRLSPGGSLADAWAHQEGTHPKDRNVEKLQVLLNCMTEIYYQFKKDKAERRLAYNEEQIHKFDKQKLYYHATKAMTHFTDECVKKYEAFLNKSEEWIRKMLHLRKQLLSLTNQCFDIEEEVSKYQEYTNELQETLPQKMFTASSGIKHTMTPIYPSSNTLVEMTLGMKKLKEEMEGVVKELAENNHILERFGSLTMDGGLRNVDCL
As to conditions: at 0.1 µM.

Test [11] concerns the target T2, Serine/threonine-protein kinase TBK1 (Homo sapiens). As to conditions: at 1 µM.
In test [12] the target is T3, Testis-specific serine/threonine-protein kinase 1 (Homo sapiens) (UniProt Q9BXA7).
T3 sequence (whole entry): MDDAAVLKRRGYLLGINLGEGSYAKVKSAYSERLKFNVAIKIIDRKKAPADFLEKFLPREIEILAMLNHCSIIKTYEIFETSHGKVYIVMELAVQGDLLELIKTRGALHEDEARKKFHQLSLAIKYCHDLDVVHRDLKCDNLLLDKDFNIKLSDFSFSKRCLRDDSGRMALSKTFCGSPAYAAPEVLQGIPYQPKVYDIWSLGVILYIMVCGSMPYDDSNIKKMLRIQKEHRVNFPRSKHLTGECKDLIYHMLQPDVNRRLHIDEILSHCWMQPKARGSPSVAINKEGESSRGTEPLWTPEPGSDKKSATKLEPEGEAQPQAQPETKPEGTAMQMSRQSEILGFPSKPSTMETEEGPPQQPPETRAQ
As to conditions: at 0.1 µM.

Test [13] addresses T3, Testis-specific serine/threonine-protein kinase 1 (Homo sapiens). As to conditions: at 1 µM.
Test [14] deals with T4, Testis-specific serine/threonine-protein kinase 2 (Homo sapiens) (UniProt Q96PF2).
T4 sequence (whole entry): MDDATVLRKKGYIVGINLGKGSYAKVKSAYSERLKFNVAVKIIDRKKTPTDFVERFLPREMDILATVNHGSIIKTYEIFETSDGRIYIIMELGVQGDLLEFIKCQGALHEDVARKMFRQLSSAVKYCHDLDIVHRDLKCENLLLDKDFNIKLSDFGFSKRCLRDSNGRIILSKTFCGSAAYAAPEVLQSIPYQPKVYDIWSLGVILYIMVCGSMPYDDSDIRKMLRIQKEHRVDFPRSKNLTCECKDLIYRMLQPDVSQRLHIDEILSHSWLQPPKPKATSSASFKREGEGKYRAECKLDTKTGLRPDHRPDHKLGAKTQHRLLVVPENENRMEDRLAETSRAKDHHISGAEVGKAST
As to conditions: at 0.1 µM.

The target of test [15] is T4, Testis-specific serine/threonine-protein kinase 2 (Homo sapiens). The settings on record: at 1 µM.
Test [16] has as its target Casein kinase I isoform alpha (Homo sapiens) (UniProt P48729). The settings on record: at 0.1 µM.
The target is the same in test [17]. The settings on record: at 1 µM.
For test [18], the target named is Casein kinase I isoform gamma-1 (Homo sapiens) (UniProt Q9HCP0). As to conditions: at 0.1 µM.
Chain of Casein kinase I isoform gamma-1 (Homo sapiens) (Q9HCP0 whole entry, looked up, canonical isoform): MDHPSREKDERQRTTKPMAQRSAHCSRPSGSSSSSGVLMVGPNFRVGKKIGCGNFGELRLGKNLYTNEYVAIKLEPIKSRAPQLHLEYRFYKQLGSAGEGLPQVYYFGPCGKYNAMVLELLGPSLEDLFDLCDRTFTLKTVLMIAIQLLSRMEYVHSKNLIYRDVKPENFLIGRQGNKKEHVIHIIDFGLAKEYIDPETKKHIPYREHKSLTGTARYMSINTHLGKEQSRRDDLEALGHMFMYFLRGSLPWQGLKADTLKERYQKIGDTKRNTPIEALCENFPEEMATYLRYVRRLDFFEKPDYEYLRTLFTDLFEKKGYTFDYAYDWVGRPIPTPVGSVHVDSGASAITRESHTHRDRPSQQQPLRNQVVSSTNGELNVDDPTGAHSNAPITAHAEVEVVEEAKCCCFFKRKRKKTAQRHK
The target is the same in test [19]. As to conditions: at 1 µM.
Test [20] has as its target Casein kinase I isoform gamma-2 (Homo sapiens) (UniProt P78368). As to conditions: at 0.1 µM.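 Note: values are mean inhibition figures reported as part of the GSK PKIS dataset.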

SMILES strings stand for the structures.

Chain of Casein kinase I isoform alpha (Homo sapiens) (P48729 2-337 limits assumed): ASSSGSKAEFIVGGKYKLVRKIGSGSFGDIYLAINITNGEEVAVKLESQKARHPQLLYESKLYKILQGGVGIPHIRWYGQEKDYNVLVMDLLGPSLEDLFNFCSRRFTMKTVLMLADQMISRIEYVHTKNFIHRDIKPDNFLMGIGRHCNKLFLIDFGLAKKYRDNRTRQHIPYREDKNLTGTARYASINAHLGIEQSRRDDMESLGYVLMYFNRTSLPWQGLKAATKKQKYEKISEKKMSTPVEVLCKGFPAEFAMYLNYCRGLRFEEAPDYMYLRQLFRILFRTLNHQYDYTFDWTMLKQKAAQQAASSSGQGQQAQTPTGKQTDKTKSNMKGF
Chain of Casein kinase I isoform gamma-2 (Homo sapiens) (P78368 whole entry, looked up, canonical isoform): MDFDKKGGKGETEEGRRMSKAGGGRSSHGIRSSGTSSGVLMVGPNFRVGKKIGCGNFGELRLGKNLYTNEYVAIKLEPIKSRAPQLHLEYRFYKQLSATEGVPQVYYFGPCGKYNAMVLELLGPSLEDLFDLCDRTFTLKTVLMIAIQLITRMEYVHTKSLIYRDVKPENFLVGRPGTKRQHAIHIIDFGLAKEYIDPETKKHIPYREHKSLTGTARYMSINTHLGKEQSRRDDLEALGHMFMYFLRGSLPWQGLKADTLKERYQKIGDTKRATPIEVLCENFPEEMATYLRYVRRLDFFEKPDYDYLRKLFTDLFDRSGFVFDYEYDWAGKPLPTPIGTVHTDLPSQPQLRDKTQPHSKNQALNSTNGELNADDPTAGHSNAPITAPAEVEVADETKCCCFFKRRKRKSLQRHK
Chain of Serine/threonine-protein kinase pim-2 (Homo sapiens) (Q9P1W9 whole entry, looked up): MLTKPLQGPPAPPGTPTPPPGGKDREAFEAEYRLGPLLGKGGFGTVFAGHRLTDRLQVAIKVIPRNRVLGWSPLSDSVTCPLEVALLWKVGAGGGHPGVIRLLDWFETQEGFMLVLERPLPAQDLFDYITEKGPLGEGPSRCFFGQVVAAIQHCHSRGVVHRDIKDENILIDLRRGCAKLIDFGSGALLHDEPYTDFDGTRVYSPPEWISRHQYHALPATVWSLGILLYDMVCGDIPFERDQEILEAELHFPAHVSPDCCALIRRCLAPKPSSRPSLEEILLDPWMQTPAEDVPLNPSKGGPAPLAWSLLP

With `N#Cc1c(NC(=O)c2ccccc2F)sc2c1CCCC2`, the inhibition in test [1] is 0.56%; in test [2] it was 0.44%; in test [3] it was 2.71%; in [4], -0.42%; in test [5] it was -0.7%; in [6], 0.64%. Moreover, the inhibition was 2.74% in test [7]; -2.07% in [8]; -0.94% in [9]; -1.61% in [10]; -0.25% in [11]; 0.47% in test [12]. Further, the inhibition in [13] was 0.66%; in test [14], 0.05%; in [15], 0.04%; in test [16], -1.71%; in [17] it was -1.69%; in test [18], -1.23%. Moreover, the inhibition was -0.65% in [19] and -1.34% in test [20].
With `CS(=O)(=O)Nc1cccc(-c2ccc3c(NC(=O)C4CC4)n[nH]c3c2)c1`, the inhibition in test [1] was 1.38%; in test [2], -0.62%; in test [3], -2.53%; in [4], 0.1%; in test [5], -1.16%; in test [6], -0.72%. For the same compound, the inhibition in test [7] was 5.25%; in [8] it was -2.65%; in [9], 9.32%; in [10] it was -0.1%; in test [11] it was 3.56%; in test [12], 1.06%. The inhibition in [13] is 0.45%; in test [14], 0.02%; in test [15], -1.13%; in test [16], 1.72%; in [17], 1.75%; in test [18], 0.64%. Further, the inhibition in [19] was 3.47%; in [20] it was -0.83%.
With `FC(F)(F)c1ccc(-c2nn3ncccc3c2-c2ccnc(Nc3ccc4c(c3)OCCO4)n2)cc1`, the inhibition was 5.12% in test [1]; 6.66% in test [2]; 10.2% in test [3]; 2.37% in [4]; 5.39% in [5]; -4.38% in test [6]. The inhibition in [7] is 0.84%; in test [8] it was -0.15%; in test [9], 0.08%; in [10] it was 5.62%; in test [11] it was 4.67%; in [12], 1.27%. Also, the inhibition was 4.75% in [13]; 2.11% in [14]; 5.84% in test [15]; 9.84% in test [16]; 4.54% in test [17]; -0.1% in [18]. The inhibition in test [19] was determined as 0.59%; in [20] it was 0.52%.
Regarding `Cc1cc(Cl)cc2c1NC(=O)C2=NNc1ccc(S(N)(=O)=O)cc1`, the inhibition in [1] stood at 0.51%; in test [2], 0.42%; in [3], 2.98%; in test [4], 1.54%; in [5], 2.85%; in test [6], 1.46%. For the same compound, the inhibition in test [7] was 4.61%; in test [8], 5.46%; in [9] it was -2.05%; in test [10] it was 1.17%; in test [11] it was 1.59%; in test [12] it was 4.21%. Further, the inhibition in test [13] was 4.86%; in [14], 2.71%; in [15] it was 5.17%; in test [16], 1.05%; in [17] it was 0.59%; in test [18] it was 1.63%. Besides, the values for the inhibition in test [19] and in test [20] were 1.59% and 1.66%, respectively.
`C[C@@H](Oc1cc(-n2cnc3ccc(OCC4CCN(C)CC4)cc32)sc1C(N)=O)c1ccccc1C(F)(F)F`: the inhibition in test [1] is 1.56%; in test [2] it was 8.51%; in test [3] it was 47.6%; in [4] it was -0.8%; in test [5] it was -1.08%; in test [6] it was 13.5%. In addition, the inhibition in test [7] was 65.6%; in test [8], 6.88%; in [9], 30.3%; in test [10] it was -2.73%; in test [11], -1.33%; in [12], 1.47%. Also, the inhibition in test [13] is 22.4%; in test [14] it was -1.17%; in test [15], -0.35%; in test [16], -4.16%; in [17] it was -1.43%; in test [18], -1.72%. In addition, the inhibition in test [19] was -1.25%; in [20], -1.74%.
